Values joined by “and” are separate entries in the source; they are usually repeats but may differ in a detail not shown here. Equal values may be shown once. Inconclusive results are not listed. Where a call stands in place of a potency, no number is given. A structure can be active in one record and inactive in another. Active and inactive are the calls of the source. The call rests on the fitted dose curve; in most records, active means well fitted cell-killing curve with a large enough effect in the repeat runs (not every such curve was filed as active); inconclusive means weak or mixed curves, or effect the other way; inactive means no such curve, though single readings can be large or run the other way.
Assay: qHTS assay to identify small molecule antagonists of the estrogen related receptor signaling pathway with the pleiotropic PPARgamma coactivator (PGC) from Tox21 10K library - cell viability counter screen (AID 1224840); further: nearly all actives have a fitted effect of over 40% in size
Conditions: PGC/ERR reporter cells viability, CellTiter-Fluor, 17.5 h; series mostly up to 92.4 µM
Description: National Center for Advancing Translational Sciences [NCATS]
NIH Chemical Genomics Center [NCGC]
U.S. Environmental Protection Agency [EPA]
National Institutes of Environmental Health Sciences [NIEHS]
National Toxicology Program [NTP]
U.S. Food and Drug Administration [FDA]
Estrogen related receptors (ERRs), the first orphan nuclear receptors discovered, play an important role in the control of cellular energy metabolism. ERRs are required for high-energy production in response to the environmental challenges. The pleiotropic PPARgamma coactivator (PGC) is a major partner of ERR and a key regulator in energy homeostasis. Together they have been implicated in the etiology of metabolic disorders such as Type 2 diabetes and metabolic syndrome. ERR-alpha was also identified as an adverse marker for breast cancer progression; ERR-alpha-positive tumors have a poor prognosis. To screen and to identify environmental compounds that perturb the ERR and PGC/ERR signaling pathways could provide valuable information for potential therapeutic or preventive measures in the treatment of metabolic disease. To differentiate true PGC/ERR antagonists or agonist from cytotoxic substances, the assay is multiplexed with cell viability assay.
Tox21 Assay Protocol Summary:
The PGC/ERR cells were dispensed at 2,000 cells/5 ul/well in 1536-well white plates using a Multidrop dispenser. After the assay plates were incubated at a 37 C/5% CO2 incubator for 6 hours, 23 nL of compounds dissolved in DMSO, positive and negative controls or DMSO only was transferred to the assay plate by a pin tool. The plates were incubated at 37 C for 17.5 hours. 1 ul/well of CellTiter-Fluor reagent was added into the assay plates using a Flying Reagent Dispenser. After 30-minute incubation at 37 C/5% CO2, the fluorescence intensity in the plates was measured using a ViewLux plate reader.
Potency means the concentration at half of the fitted maximal effect.

Question: Which Potency does the source give for `O=[N+]([O-])c1c(Cl)c(Cl)c(Cl)c(Cl)c1Cl` here?
Answer: The Potency was “inactive”.

Question: Which Potency does the source give for `c1cc(OCC2CO2)ccc1Cc1ccc(OCC2CO2)cc1` (stereo not given) here?
Answer: Its Potency is “inactive”.

Question: For `Nc1ccc(-c2ccccc2)cc1`, which Potency is on record?
Answer: The Potency was “inactive”.

Question: With `CCC(CC)Nc1c([N+](=O)[O-])cc(C)c(C)c1[N+](=O)[O-]` as the compound, how does the Potency read?
Answer: Its Potency is “inactive”.

Question: Which Potency does the source give for `Cc1c(COC(=O)[C@@H]2[C@H](/C=C(\Cl)C(F)(F)F)C2(C)C)cccc1-c1ccccc1` here?
Answer: Its Potency is “inactive”.

Question: With `CCN(CC)C(=O)/C(Cl)=C(\C)OP(=O)(OC)OC` as the compound, how does the Potency read?
Answer: The Potency was “inactive”.

Question: Which Potency does the source give for `C#C[C@]1(O)CC[C@H]2[C@@H]3CCC4=CC(=O)CC[C@]4(C)[C@H]3CC[C@@]21C` here?
Answer: The Potency was “inactive”.

Question: For `Nc1c(Cl)cc([N+](=O)[O-])cc1Cl`, which Potency is on record?
Answer: Its Potency is “inactive”.

Question: With `C=C(C)[C@H]1Cc2c(ccc3c2O[C@@H]2COc4cc(OC)c(OC)cc4[C@@H]2C3=O)O1` as the compound, how does the Potency read?
Answer: Its Potency is “inactive”.

Question: With `Oc1ccc(-c2ccccc2)cc1` as the compound, how does the Potency read?
Answer: The Potency was “inactive”.

Question: For `O=S(=O)(Oc1ccc(Cl)cc1)c1ccc(Cl)cc1`, which Potency is on record?
Answer: The Potency was “inactive”.

Question: Which Potency does the source give for `NC(=S)Nc1ccccc1` here?
Answer: The Potency was “inactive”.

Question: For `CCCCN(CCCC)N=O`, which Potency is on record?
Answer: Its Potency is “inactive”.

Question: For `O=C1C=CC(=O)C=C1`, which Potency is on record?
Answer: The Potency was “inactive”.

Question: With `CCCCNC(=O)n1c(NC(=O)OC)nc2ccccc21` as the compound, how does the Potency read?
Answer: The Potency was “inactive”.

Question: For `O=P(O)(O)CCCl`, which Potency is on record?
Answer: Its Potency is “inactive”.

Question: Which Potency does the source give for `CC(C)NC(C)C` here?
Answer: Its Potency is “inactive”.

Question: With `CCCCCCCCOC(=O)c1ccccc1C(=O)OCCCCCCCC` as the compound, how does the Potency read?
Answer: The Potency was “inactive”.

Question: Which Potency does the source give for `O=C(O)C(F)(F)C(F)(F)C(F)(F)C(F)(F)C(F)(F)C(F)(F)C(F)(F)F` here?
Answer: The Potency was “inactive”.

Question: For `N#Cc1cc(Br)c(O)c(Br)c1`, which Potency is on record?
Answer: The Potency was “inactive”.

Question: For `Cc1ccc(OP(=O)(Oc2ccc(C)cc2)Oc2ccc(C)cc2)cc1`, which Potency is on record?
Answer: Its Potency is “inactive”.

Question: Which Potency does the source give for `Oc1c(Cl)c(Cl)c(Cl)c(Cl)c1Cl` here?
Answer: The Potency was “inactive”.

Question: Which Potency does the source give for `CCN(N=O)C(N)=O` here?
Answer: The Potency was “inactive”.

Question: For `CCOc1cc(C=O)ccc1O`, which Potency is on record?
Answer: Its Potency is “inactive”.

Question: With `C#CCOS(=O)OC1CCCCC1Oc1ccc(C(C)(C)C)cc1` (stereo not given) as the compound, how does the Potency read?
Answer: The Potency was “inactive”.

Question: For `CNC(=O)Oc1cccc2c1OC(C)(C)O2`, which Potency is on record?
Answer: The Potency was “inactive”.

Question: Which Potency does the source give for `CCOc1cc(Oc2ccc(C(F)(F)F)cc2Cl)ccc1[N+](=O)[O-]` here?
Answer: Its Potency is “inactive”.

Question: For `CC1(C)C(C=C(Cl)Cl)C1C(=O)OC(C#N)c1cccc(Oc2ccccc2)c1` (stereo not given), which Potency is on record?
Answer: Its Potency is “inactive”.

Question: Which Potency does the source give for `Oc1cc(Cl)ccc1Cl` here?
Answer: Its Potency is “inactive”.

Question: With `N#CCCCl` as the compound, how does the Potency read?
Answer: The Potency was “inactive”.

Question: For `Brc1ccc(Oc2cc(Br)c(Br)cc2Br)c(Br)c1`, which Potency is on record?
Answer: The Potency was “inactive”.

Question: For `Cc1ccccc1[N+](=O)[O-]`, which Potency is on record?
Answer: The Potency was “inactive”.

Question: For `O=C(Nc1ccc(Br)cc1)c1cc(Br)cc(Br)c1O`, which Potency is on record?
Answer: The Potency was “inactive and 21.1 µM (active)”.

Question: Which Potency does the source give for `CCCCC(CC)COC(=O)Cl` (stereo not given) here?
Answer: The Potency was “inactive”.

Question: With `C=CCc1ccc(OC)cc1` as the compound, how does the Potency read?
Answer: Its Potency is “inactive”.

Question: With `C1=Cc2cccc3cccc1c23` as the compound, how does the Potency read?
Answer: Its Potency is “inactive”.

Question: Which Potency does the source give for `OCC(O)CO` here?
Answer: The Potency was “inactive”.

Question: With `CN(C)c1ccc(C(=O)c2ccc(N(C)C)cc2)cc1` as the compound, how does the Potency read?
Answer: The Potency was “inactive”.

Question: For `O=Cc1ccco1`, which Potency is on record?
Answer: Its Potency is “inactive”.

Question: Which Potency does the source give for `Oc1cc(Cl)c(Cl)cc1Cl` here?
Answer: The Potency was “inactive”.

From PubChem BioAssay (Tox21)
